{"source": "PubChem BioAssay AID2514", "about": "(National Center for Advancing Translational Sciences (NCATS), 2010)", "experiment": "Confirmation Concentration-Response Assay for Enhancers of SMN2 Splice Variant Expression for Probe SAR", "conditions": "HEK293 SMN2 exon7 splicing luciferase reporter, luminescence", "source_text": "NIH Chemical Genomics Center [NCGC] NIH Molecular Libraries Probe Production centers Network [MLPCN] MLPCN Grant: R03 MH084179-01 Assay Submitter (PI): Elliot Androphy NCGC Assay Overview: Spinal muscular atrophy (SMA) is caused by insufficient levels of the survival motor neuron protein SMN. The SMN locus on chromosome 5q13 contains two inverted copies of SMN called SMN1 and SMN2 which are 99% identical at the amino acid level. SMN1 is a fully functional protein and SMN2 skips exon 7 90% of the time. Skipping of exon 7 produces non-functional protein product. 10% of the SMN2 protein includes exon 7 and is fully functional. In the SMA disease state, mutations in the SMN1 locus are the cause of the disease state. Because only 10% of SMN2 is of the fully functional form, it is not sufficient to overcome the deficiency produced by the loss of the SMN1 product. A therapy that either increase the amount of SMN2 product made or to increase the inclusion of exon 7 has been proposed for the treatment of SMA. We have designed an assay to identify small molecules that can increase the amount of functional SMN2 product by appending a luciferase reporter gene after the native SMN2 gene, such that inclusion of exon 7 in the expressed product places the luciferase sequence in frame, thus generating functional luciferase enzyme. […]", "note": "Records with an inconclusive call do not appear. The source made the active and inactive calls. The call rests on the fitted dose curve; in most records, active means well fitted activation curve with a large enough effect; inconclusive means small, poorly fitted or top-dose-only effect; inactive means no such curve, though single readings can be large or run the other way."}
{"smiles": "Brc1ccc(-c2csc(N3CCCCC3)n2)cc1", "values": [{"measurement": "Potency", "value": "13.7 µM (active)"}]}
